Screening data as filed in PubChem BioAssay.
Rows were chosen to be rich in hits. Some 3.2% of all compounds tested hit in one or more screens of this group.
A549 viability: counter-screen for Nrf2 inhibitors: cytotoxicity in A549 cells. A549 ARE-Fluc cells, CellTiter-Fluor viability, 18-24 h. Potency, µM (doses to about 46 µM), inactives show at the top dose activity change, negative = cytotoxicity, actives largely listed as inhibitors. hit rate 0.16% among 390,000. AID 504648; note: potency is the fitted concentration of half-maximal effect; % is set by controls: 0 for no effect and ±100 for the full control effect
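A549 ARE-Fluc cells in 5% FBS OPTI-MEM, 5000 cells/well, rested 2 h then exposed to compounds in concentration-response for 18-24 h at 37 °C. Viability by CellTiter-Fluor fluorescence (Ex 405/Em 525) after 30 min; luciferase luminescence (BugLite, 15 min, RT) read afterwards.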
BRCA1 expr act: activators of BRCA1 expression. MCF7-BRCA1-FFLuc reporter, luminescence, 48 h; response scale: scaled: vehicle 0%, 10 µM genistein 100%. Potency, µM (series often up to 46.1 µM), without a hit: at the top dose activation, hits mostly activators. hit rate 1.1% among 380,000. AID 624202; note: potency is the fitted concentration of half-maximal effect; nearly all actives have a fitted effect of over 80% in size
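MCF7-BRCA1-FFLuc cells, 2000/well in phenol-red-free MEM, attached 2 h then treated 48 h at 37 C. Luciferase luminescence read 15 min after reagent; normalized to genistein maximum activation (10microM) and DMSO, concentration-response fitted.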
Nrf2 block: inhibitors of Nrf2 signaling; A549 ARE-Fluc reporter, luciferase luminescence, 18-24 h; Potency, µM (titrated, usually from 46 µM), inactives show at the highest dose activity change, negative = inhibition, usual class: inhibitors; hit rate 2.1% among 360,000; AID 504444; note: potency is the fitted concentration of half-maximal effect; % is set by controls: 0 for no effect and ±100 for the full control effect; nearly all actives have a fitted effect of over 60% in size
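Cells were seeded and rested 2 h, then exposed to compounds for 18-24 h. CellTiter-Fluor was read first as a viability measure. BugLite was added 15 min before the final luminescent read of ARE-luciferase activity in A549 cells.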
IL2 activator: activators of IL-2; IL-2 activation reporter assay, cell-based qHTS; stimulated with anti-CD3/CD4/CD28 beads; in transgenic mouse T cells; hit rate 0.065% among 360,000; activation, % (series mostly up to about 46 µM); in the data active = activation above about 50%; inconclusive = mostly about 30% to 49%; note: 0% is about no effect
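Screening format: compound pinned onto unstimulated transgenic mouse T cells, 60 min incubation, then anti-CD3/anti-CD4/anti-CD28 bead stimulation for 18 hours at 37 degrees C, followed by EGFP and DsRed detection.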
Nrf2 activator: activates Nrf2 signaling; AREc32 ARE-luciferase reporter (MCF7-derived line), luminescence, 24 h; Potency, µM (top dose mostly 46.1 µM), inactives show top-dose activation, actives largely listed as activators; hit rate 0.31% among 410,000; AID 624171; note: potency is the fitted concentration of half-maximal effect; % of control where 0% means no effect; nearly all actives have a fitted effect of over 65% in size
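Steps: seed AREc32_Fluc cells (1000/well, 5% FBS OPTI-MEM); incubate overnight at 37 deg C; add 23 nL compound; incubate 24 hr; add Steady-Glo; hold 30 min RT; read luminescence.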
p53 reactivator: re-activators of mutant p53; Potency, µM (titrated, usually from 92.2 µM), for inactives: at the top dose activity change, positive = activation, most hits filed as activators; hit rate 0.063% among 320,000; H1299 p53-A138V BP100-luciferase reporter, luminescence, 24 h; note: potency is the fitted concentration of half-maximal effect; % of control where 0% means no effect; nearly all actives have a fitted effect of over 45% in size
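H1299 (p53-null), stable ts p53-A138V + BP100-Luc; 1000 cells/well, Opti-MEM/10% FBS; cpd 4 pt, 1:5; 24 h, 37 deg C, 5% CO2; detection reagent 10 min RT; luminescence.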
* marks the source's active call; other numbers are inactive results; ! = not confirmed by another sample. Unless noted, calls come from the whole dose curve; as a rule, active = well fitted curve in the direction sought with a large enough effect; inconclusive = small, poorly fitted or top-dose-only effect, or another doubt; inactive = no such curve, though single readings can be large; an effect the other way counts as inactive or inconclusive.

How did CCCSc1nnc2c(n1)OC(CC)N(C(C)=O)c1ccccc1-2 (stereo unspecified) do in these assays?
A549 viability: 1%; Nrf2 block: -9%; Nrf2 activator: -1%

How did O=C(C1CCN(c2nc3ccccc3[nH]2)CC1)N1CCN(c2ccccc2)CC1 do in these assays?
A549 viability: 6%; Nrf2 activator: 3%

What do the screens show for `O=c1cc(CSc2nnc(-c3cccs3)n2Cc2ccccc2)nc2sc3ccccc3n12`?
A549 viability: -29%; BRCA1 expr act: -70%; Nrf2 block: 26µM*; IL2 activator: -4; Nrf2 activator: 0%; p53 reactivator: -5%

How did COc1ccc(/[N+]([O-])=C/c2ccco2)cc1 do in these assays?
A549 viability: -1%; BRCA1 expr act: 8.9µM*; Nrf2 block: 24%; IL2 activator: 2; Nrf2 activator: 2%; p53 reactivator: inconclusive

Results for CC(=O)c1c(C)[nH]c(C(=O)OCC(=O)Nc2ccc3c(c2)OCCO3)c1C ?
A549 viability: -1%; BRCA1 expr act: -28%; Nrf2 block: 16µM*; IL2 activator: -5; Nrf2 activator: 2%; p53 reactivator: -7%

Results for S=c1[nH]cnc2sc(-c3ccccc3)cc12 ?
A549 viability: -9%; BRCA1 expr act: 11µM*; Nrf2 block: 10%; IL2 activator: -1; Nrf2 activator: 2%; p53 reactivator: 10%

How did COc1ccc(Cl)cc1NC(=O)c1ccco1 do in these assays?
A549 viability: 1%; BRCA1 expr act: -57%; IL2 activator: -2; Nrf2 activator: 5µM*; p53 reactivator: -3%

What do the screens show for `COc1cccc2c(=O)ccoc12`?
A549 viability: -9%; BRCA1 expr act: -23%; Nrf2 block: 4%; IL2 activator: 0; Nrf2 activator: 7%; p53 reactivator: -4%

Results for CCCC(=O)Nc1ccccc1C(=O)OCc1cc(=O)n2nc(C(C)C)sc2n1 ?
A549 viability: 7%; Nrf2 activator: -1%

How did Cc1cc(C(=O)Nc2ccccc2[N+](=O)[O-])cs1 do in these assays?
A549 viability: -6%; BRCA1 expr act: 0%; Nrf2 block: inconclusive; IL2 activator: 0; Nrf2 activator: 11µM*; p53 reactivator: -4%

What do the screens show for `O=C1c2cc(F)ccc2-n2c1nc1ccccc1c2=O`?
A549 viability: 12µM*; BRCA1 expr act: -50%; Nrf2 block: 6.5µM*; IL2 activator: 1; Nrf2 activator: 3%; p53 reactivator: -4%

What do the screens show for `O=C(Cc1csc(-c2ccc(F)cc2)n1)Nc1cccc(S(=O)(=O)NC2=NCCC2)c1`?
A549 viability: -18%; BRCA1 expr act: 14%; Nrf2 block: inconclusive; IL2 activator: -1; Nrf2 activator: 0%; p53 reactivator: -14%

What do the screens show for `COc1ccc(-c2noc(-c3ccc(NC4CCCC4)c([N+](=O)[O-])c3)n2)cc1`?
A549 viability: 8%; BRCA1 expr act: 2%; Nrf2 block: inconclusive; Nrf2 activator: 0%

How did CC(=O)Nc1ccc2nc(-c3cccs3)[nH]c2c1 do in these assays?
A549 viability: -1%; BRCA1 expr act: 6.3µM*; Nrf2 block: inconclusive; IL2 activator: 0; Nrf2 activator: 10%; p53 reactivator: inconclusive

Results for COc1ccc(-n2cnnc2SCc2ncc(-c3ccccc3)o2)cc1 ?
A549 viability: 2%; BRCA1 expr act: -40%; Nrf2 block: inconclusive; IL2 activator: -4; Nrf2 activator: 1%; p53 reactivator: 2%

How did O=C(O)c1cc2c(=O)c3ccccc3oc2nc1C(F)(F)F do in these assays?
A549 viability: -11%; BRCA1 expr act: 8%; Nrf2 block: inconclusive; IL2 activator: 0; Nrf2 activator: 2%; p53 reactivator: 1%

What do the screens show for `O=C(NC1CCCCC1)C(c1ccccc1)N1CCC2(CC1)OCCO2` (stereo unspecified)?
A549 viability: -3%; BRCA1 expr act: 15%; Nrf2 block: -5%; IL2 activator: 0; Nrf2 activator: 0%; p53 reactivator: -1%

What do the screens show for `O=C(NCc1ccccn1)Nc1ccccc1Cl`?
A549 viability: 9%; BRCA1 expr act: 66%; Nrf2 block: inconclusive; IL2 activator: -1; Nrf2 activator: 0%; p53 reactivator: 29%

Results for CCN(CC)C(=S)SCC(=O)c1ccccc1 ?
BRCA1 expr act: 7.9µM*; Nrf2 block: inconclusive; IL2 activator: -1; Nrf2 activator: 2%; p53 reactivator: 6%

Results for Cc1cc(C)c2sc(N(CCCN(C)C)C(=O)c3ccc(Br)s3)nc2c1 ?
A549 viability: inconclusive; BRCA1 expr act: -69%; Nrf2 block: 15µM*; IL2 activator: -5; Nrf2 activator: -2%; p53 reactivator: 5%

What do the screens show for `COc1cc(/C=N/N2CCOCC2)ccc1OCc1ccccc1`?
A549 viability: 7%; BRCA1 expr act: 7.9µM*; Nrf2 block: inconclusive; IL2 activator: -1; Nrf2 activator: 6%; p53 reactivator: 16%

What do the screens show for `COc1ccc(Nc2nnc(SCC(=O)/C=C3/N(C)c4ccccc4C3(C)C)s2)cc1`?
A549 viability: inconclusive; BRCA1 expr act: -79%; Nrf2 block: 23µM*; IL2 activator: -1; Nrf2 activator: 6%; p53 reactivator: -2%

How did COc1ccc(S(=O)(=O)n2nc(-c3ccco3)nc2NCc2ccc(C(C)C)cc2)cc1 do in these assays?
A549 viability: -3%; Nrf2 block: -7%; Nrf2 activator: 1%

What do the screens show for `O=C(COc1ccc(Cl)cc1Cl)c1ccc[nH]1`?
A549 viability: 1%; BRCA1 expr act: 10µM*; Nrf2 block: inconclusive; IL2 activator: -3; Nrf2 activator: 0%; p53 reactivator: inconclusive

What do the screens show for `Cn1c(/C(C#N)=C/c2ccc(O)cc2)nc2ccccc21`?
A549 viability: 2%; BRCA1 expr act: 11µM*; Nrf2 block: inconclusive; IL2 activator: -1; Nrf2 activator: 3%; p53 reactivator: 6%

How did S=C(NCc1ccco1)Nc1ccc(Br)cc1Cl do in these assays?
A549 viability: -10%; BRCA1 expr act: 10µM*; Nrf2 block: inconclusive; IL2 activator: 1; Nrf2 activator: 10%; p53 reactivator: 27%

Results for CC(C)c1ccc(NC(=O)C(c2ccccc2)N2CCC3(CC2)OCCO3)cc1 (stereo unspecified) ?
A549 viability: -23%; BRCA1 expr act: 0%; Nrf2 block: 15µM*; IL2 activator: 2; Nrf2 activator: 0%; p53 reactivator: -18%

Results for COc1ccccc1N1CCN(C(=O)C2CCN(S(=O)(=O)c3ccc4c(c3)CC(C)N4C(C)=O)CC2)CC1 (stereo unspecified) ?
A549 viability: 11%; BRCA1 expr act: -13%; Nrf2 block: -18%; IL2 activator: -1; Nrf2 activator: 0%; p53 reactivator: -5%

How did Cc1cc(C)n(-c2nc3ccccc3nc2Nc2cccc(C)c2C)n1 do in these assays?
A549 viability: 13%; Nrf2 block: inconclusive; Nrf2 activator: 7%

What do the screens show for `Cn1c(SCc2ccccc2Cl)nc(=O)c2c1NC(=O)CC2c1cc(F)ccc1F` (stereo unspecified)?
A549 viability: 6%; Nrf2 block: 7%; Nrf2 activator: 0%
